Drawing on the supplement of paper PMC13172266, this text covers cell proliferation for 34 compounds.

The structures appear in SMILES notation. Counter-ions that a name gives are not always drawn.

This test concerns U2932 parental. Nature of the test: cell proliferation relative to vehicle (% of vehicle); higher = less growth inhibition. As to conditions: 50 nM; 72 h. The essentials:
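Parental U2932 cells (ABC-DLBCL) and two clones made resistant to an ETS-targeting agent by almost a year of repeated exposure were treated for 72 h with 348 targeted inhibitors at 500 nM or 50 nM. MTT was then applied for 4 h, the reaction was stopped with 25% SDS, and absorbance was measured on a Cytation 3. Values express proliferation as percent of proliferating cells compared with DMSO vehicle.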
Take `O=C(NCc1ccncc1)C12CC3CC(C1)CC(c1ccc(Cl)cc1)(C3)C2`: the cell proliferation was found to be 98.2.

`Cc1csc(-c2nnc(Nc3ccc(Oc4ncccc4-c4ccnc(N)n4)cc3)c3ccccc23)c1`: the cell proliferation is 66.9.

Turning to `CCS(=O)(=O)N1CC(CC#N)(n2cc(-c3ncnc4[nH]ccc34)cn2)C1`, the cell proliferation was found to be 104.

For the compound `COc1ccc(-c2ccc3c(N4CCOC[C@@H]4C)nc(N4CCOC[C@@H]4C)nc3n2)cc1CO`, the cell proliferation worked out at 63.8.

Take `CCOc1ccc(Cc2cc([C@@H]3O[C@H](CO)[C@@H](O)[C@H](O)[C@H]3O)ccc2Cl)cc1` [Dapagliflozin]: the cell proliferation was determined as 103.

As for `CC(=O)O[C@@]12CO[C@@H]1C[C@H](O)[C@@]1(C)C(=O)[C@H](O)C3=C(C)[C@@H](OC(=O)[C@H](O)[C@@H](NC(=O)OC(C)(C)C)c4ccccc4)C[C@@](O)([C@@H](OC(=O)c4ccccc4)[C@H]21)C3(C)C` [Docetaxel], the cell proliferation was found to be 9.62.

Take `O=C(Nc1cccc(Nc2ncc(Br)c(NCCc3cnc[nH]3)n2)c1)N1CCCC1`: the cell proliferation was found to be 99.6.

`Nc1ccccc1NC(=O)c1ccc(CNC(=O)OCc2cccnc2)cc1` [Entinostat (MS-275)]: the cell proliferation came to 93.2.

`CC1(C)CCC(CN2CCN(c3ccc(C(=O)NS(=O)(=O)c4ccc(NCC5CCOCC5)c([N+](=O)[O-])c4)c(Oc4cnc5[nH]ccc5c4)c3)CC2)=C(c2ccc(Cl)cc2)C1`: the cell proliferation amounted to 90.7.

Consider `O=C(O)C(Cc1c[nH]c2ccccc12)N1C(=O)c2ccccc2C1=O` (centres undefined), for which the cell proliferation worked out at 100.

With `Cc1cnc(-c2ccccc2C(C)C)nc1NCc1ccc(-n2ccnn2)cc1`, the cell proliferation stood at 101.

For the compound `CCc1ccc(/C=C2/SC(=S)NC2=O)cc1`, the cell proliferation is 94.2.

`O=C(Cc1ccc(-c2ccc(OCCN3CCOCC3)cc2)cn1)NCc1ccccc1`: the cell proliferation worked out at 13.9.

Regarding `C/C(=C\C(=O)Nc1ccccc1C(=O)O)c1ccc2ccccc2c1`, the cell proliferation came out at 97.4.

`CN1CCC(CNc2ccc3ncc(-c4cccc(OC(F)(F)F)c4)n3n2)CC1` [SGI-1776 free base]: the cell proliferation is 95.5.

For `Cc1cn([C@H]2O[C@@H](CO)[C@H](O)[C@H]2F)c(=O)[nH]c1=O` [Clevudine], the cell proliferation came out at 98.8.

With `CNC(=O)c1cccc(-c2ccc3c(N4CCOC[C@@H]4C)nc(N4CCOC[C@@H]4C)nc3n2)c1`, the cell proliferation is 91.7.

Turning to `CCCCCCCCc1ccc(CCC(N)(CO)CO)cc1` [Fingolimod (FTY720) HCl], the cell proliferation came to 98.3.

Regarding `COC1=CC(c2cc3ccccc3[nH]2)=N/C1=C\c1[nH]c(C)cc1C` [Obatoclax Mesylate (GX15-070)], the cell proliferation stood at 75.2.

Turning to `O=c1[nH]nc(Sc2ncc([N+](=O)[O-])s2)n1-c1ccc2c(c1)OCCO2`, the cell proliferation amounted to 100.

For `CN(NC(=O)CC(=O)NN(C)C(=S)c1ccccc1)C(=S)c1ccccc1` [Elesclomol (STA-4783)], the cell proliferation was 0.103.

In the case of `C[C@@H]1CN(CC(=O)Nc2ccc3c(c2)Cc2cccc(-c4cc(=O)cc(N5CCOCC5)o4)c2S3)C[C@H](C)O1`, the cell proliferation is 105.

Turning to `Nc1nc(F)nc2c1ncn2[C@@H]1O[C@H](COP(=O)(O)O)[C@@H](O)[C@@H]1O` [Fludarabine Phosphate], the cell proliferation worked out at 102.

Turning to `CC/C(=C(\c1ccccc1)c1ccc(OCCN(C)C)cc1)c1ccccc1` [Tamoxifen Citrate], the cell proliferation came to 82.1.

With `O=C(O)CC[C@H]1CC[C@@](c2cc(F)ccc2F)(S(=O)(=O)c2ccc(Cl)cc2)CC1`, the cell proliferation was determined as 93.5.

As to `CCn1c2ccccc2c2cc(Nc3ccnc(NCCCN4CCOCC4)n3)ccc21`, the cell proliferation was determined as 83.6.

Consider `O=C(/C=C\n1cnc(-c2cc(C(F)(F)F)cc(C(F)(F)F)c2)n1)NNc1cnccn1`, for which the cell proliferation came to 82.9.

On to `CCN(CC)CCNC(=O)c1c(C)[nH]c(/C=C2\C(=O)Nc3ccc(F)cc32)c1C` [Sunitinib Malate], for which the cell proliferation is 101.

With `N#Cc1c(Oc2ccc(F)c(NC(=O)Cc3cccc(C(F)(F)F)c3)c2)ccc2nc(NC(=O)C3CC3)sc12`, the cell proliferation came to 95.9.

As for `Cc1nc(C(=O)NCC(=O)O)c(O)c2ccc(Oc3ccccc3)cc12`, the cell proliferation came out at 98.3.

Consider `C[C@H]1c2cccc(O)c2C(=O)C2=C(O)[C@]3(O)C(=O)C(C(N)=O)=C(O)[C@@H](N(C)C)[C@@H]3[C@@H](O)[C@@H]21` [Doxycycline Hyclate], for which the cell proliferation was found to be 106.

Consider `CS(=O)(=O)c1ccc(C(=O)Nc2ccc(Cl)c(-c3ccccn3)c2)c(Cl)c1` [Vismodegib (GDC-0449)], for which the cell proliferation amounted to 98.2.

As for `NC(=O)c1ncn([C@@H]2O[C@H](CO)[C@@H](O)[C@H]2O)c1N` [Acadesine], the cell proliferation is 102.

Regarding `O=C(O)CCNc1cc(N2CCc3ccccc3CC2)nc(-c2ccccn2)n1`, the cell proliferation worked out at 99.3.
